Screens as filed in PubChem BioAssay.
p53ts 32C kill: kills p53ts cells at the permissive temperature | H1299-p53A138V at 32C, ATP luminescence viability, 24 h | Potency, µM (doses to about 46.1 µM), inactives show top-dose activity change, negative = cytotoxicity, actives largely listed as cytotoxic | AID 924 | hit rate 0.93% among 130,000;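 also: 0% = DMSO and -100% = full killing by reference compound; nearly all actives have a fitted effect of over 55% in size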
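ATP-content luminescence (ATPlite) read-out after 24 h compound exposure at 32C in H1299-p53A138V cells (600/well). Tested up to 46 uM. Normalized to DMSO (0%) and 100 uM tamoxifen (100% killing); Hill-fit AC50.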
Imprint erasure: induces erasure of genomic imprints in mouse ES cells; AID 1948; Potency, µM (highest dose often 60.7 µM), without a hit: at the highest dose activity change, positive = activation, actives largely listed as activators; hit rate 0.02% among 110,000; mouse ES Peg3-LacZ reporter, beta-gal luminescence, 40 h
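Readout: BetaGlo luminescence (5 min, room temp) for LacZ from the normally silent maternal Peg3 allele in female Peg3LacZ-Neo ES cells. Cells 300/well, 40 h, 37C, 5% CO2. Data normalized per plate to negative controls.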
Tau fil binding: tau filament binding. P10636. recombinant tau filaments, thioflavin S fluorescence, 15 h; filaments grown with octadecylsulfate alongside compound. hit rate 2% among 71,000. Potency, µM (series often up to 57.1 µM), for the others: at the highest dose activity change, negative = inhibition;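 also: % is scaled to controls: 0 for no effect and ±100 for the full control effect; actives lower thioflavin S fluorescence by blocking filaments or displacing dye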
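Recombinant tau protein (human, 1 uM final) plus 30 uM ODS in HEPES pH 7.4 with NaCl, DTT and thioflavine S. Compound present from the start; fluorescence at 510 nm after 15 h, 37 C.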
p53ts 39C tox: cytotoxicity in p53ts cells at nonpermissive temperature. hit rate 1.5% among 130,000. AID 902. H1299-p53A138V viability at 39C, ATP luminescence, 24 h. Potency, µM (top dose mostly 46.1 µM), for inactives: at the top dose activity change, negative = cell killing, most hits filed as cytotoxic; also: % is scaled to controls: 0 for no effect and ±100 for the full control effect; nearly all actives have a fitted effect of over 55% in size
FLuc inh: blocks Photinus pyralis firefly luciferase activity; P08659; purified firefly luciferase, luminescence, 8 min; Potency, µM (top dose mostly 57.1 µM), without a hit: at the top dose activity change, negative = inhibition, usual class: inhibitors; hit rate 2.2% among 72,000; AID 411; also: % is scaled to controls: 0 for no effect and ±100 for the full control effect; nearly all actives have a fitted effect of over 40% in size
Target sequence (P08659 whole entry, looked up): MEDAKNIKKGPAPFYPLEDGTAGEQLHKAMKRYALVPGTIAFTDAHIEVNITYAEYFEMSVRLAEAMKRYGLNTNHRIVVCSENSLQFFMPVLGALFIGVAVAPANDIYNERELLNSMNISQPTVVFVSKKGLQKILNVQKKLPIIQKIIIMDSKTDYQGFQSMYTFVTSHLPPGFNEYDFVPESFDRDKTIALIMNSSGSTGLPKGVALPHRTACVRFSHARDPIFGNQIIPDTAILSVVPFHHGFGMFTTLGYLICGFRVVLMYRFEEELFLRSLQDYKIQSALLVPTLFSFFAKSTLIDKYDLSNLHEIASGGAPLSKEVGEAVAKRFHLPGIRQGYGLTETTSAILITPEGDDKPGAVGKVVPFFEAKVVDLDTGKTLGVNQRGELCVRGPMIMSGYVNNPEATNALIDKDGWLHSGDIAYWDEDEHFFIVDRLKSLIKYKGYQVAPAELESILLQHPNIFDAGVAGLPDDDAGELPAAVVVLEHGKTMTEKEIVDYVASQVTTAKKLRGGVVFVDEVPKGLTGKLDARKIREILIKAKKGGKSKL
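qHTS concentration-response profiling: light output of P. pyralis luciferase with luciferin and 10 uM ATP, imidazole buffer pH 7.2. Read by luminescence after 8-min room-temperature incubation.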
Starred values were filed as active, the others as inactive; i = inactive; ? = inconclusive; / = not tested or not shown; ! = not active in a repeat; [ ] = remark or other dose. Most compounds without a hit are left out; they make up all but 3.4% or so of the library. Calls follow the shape of the dose curve; as a rule, active = well fitted curve in the direction sought with a large enough effect; inconclusive = small, poorly fitted or top-dose-only effect, or another doubt; inactive = no such curve, though single readings can be large; an effect the other way counts as inactive or inconclusive. Potency is read from the fitted curve at half-maximal effect.

SMILES	p53ts 32C kill	Imprint erasure	Tau fil binding	p53ts 39C tox	FLuc inh
COc1ccc(-c2ccc(SCC(=O)N3CCOCC3)nn2)cc1	?	-13%	4%	?	13µM*
COc1ccc2cc(-c3nc(-c4ccc(N(C)C)cc4)no3)c(=O)oc2c1	1%	-18%[10.9 µM]	/	-8%	/
CN1CCN(Cc2nc3c(c(=O)n(C)c(=O)n3C)n2Cc2ccccc2Cl)CC1	?	-16%	34%	?	13µM*
O=C(CSc1nc(-c2ccccc2)cn1-c1ccccc1F)Nc1ccc(F)cc1	18%	-9%[10.9 µM]	/	-5%	/
Oc1cc(O)cc(/C=C\c2ccc(O)c(O)c2)c1	13µM*	/	?	?	13µM*
CC1=CC(C)(C)N2C(=O)C3(C(C#N)=C(N)Oc4cc(O)ccc43)c3cccc1c32 (configuration not stated)	10%	-11%	4µM*	7%	4%
CS(=O)(=O)c1ncc(Cl)c(C(=O)N2CCN(c3cccc(Cl)c3)CC2)n1	13µM*	-41%[10.9 µM]	/	2.5µM*	/
CCc1ccc(-c2cn3nc(CC)sc3n2)cc1	13µM*	-12%[10.9 µM]	/	6.3µM*	/
CCOC(=O)C1=C(N)n2c(s/c(=C/c3ccco3)c2=O)=C(C(=O)OC)C1c1ccco1 (configuration not stated)	6%	-21%	3.2µM*	-8%	-1%
O=C1CN(CC(=O)N2CCOCC2)c2ccccc2O1	?	-2%	?	-3%	-7%
Cc1ccccc1-c1noc(-c2ccc(O)cc2)n1	-18%	-94%	?	-15%	20µM*
C/C(=C\C(=O)c1ccc(C)cc1)Nc1cccc(O)c1	?	-35%	40%	-27%	5µM*
Cc1ccc2oc(-c3ccc(NC(=O)CC(C)C)cc3)nc2c1	-25%	-21%	59%	-26%	?
COCC(=O)N1CCC[C@@]2(CCN(c3ccccn3)C2)C1	-12%	/	11%	-13%	0%[11.4 µM]
Cc1ccc(-c2nc3cc(C)ccc3o2)cc1	10µM*	-31%	7%	?	0.4µM*
Cc1cc(C)nc(NC(=O)c2cc3ccccc3o2)n1	-25%	/	/	-10%	/
Cc1ccc(-n2ncc3c(NCCCc4ccccc4)ncnc32)cc1	-1%	-17%[10.9 µM]	/	?	/
O=C(COc1ccc2ccc(=O)oc2c1)Nc1ccc2c(c1)OCCO2	-15%	-12%	403%	-12%	13µM*
CC(C)NC(=O)C(c1ccccc1)N1Cc2ccccc2C1=O (configuration not stated)	-4%	/	/	/	/
O=C(NC1(C(F)(F)F)NC(=O)N(CCc2ccccc2)C1=O)c1ccccc1Cl (configuration not stated)	9%	-7%[10.9 µM]	/	6%	/
COc1ccc(C(=O)COC(=O)c2ccco2)cc1	1%	-10%	-4%	-4%	6.3µM*
COC(=O)C/C=C\[C@@H](C)[C@@H](/C=N\O[C@@H]1O[C@H](COC(C)=O)[C@@H](OC(C)=O)[C@H](OC(C)=O)[C@H]1OC(C)=O)NS(=O)(=O)c1ccc(C)cc1	8%[9.22 µM]	/	/	6%[9.22 µM]	0%[11.4 µM]
Cc1ccc2c(c1)-c1c(cnn1CC(=O)N1CCN(c3ccccc3F)CC1)CO2	11%	10%[10.9 µM]	/	-16%	/
CCCCOC(=O)c1ccc(NC(=O)c2cc(=O)c3ccccc3o2)cc1	4%	-10%[10.9 µM]	/	-28%	/
COc1ccc(O)c(C(=O)CC(=O)c2ccccc2)c1	10µM*	-86%	?	13µM*	20µM*
SMILES	p53ts 32C kill	Imprint erasure	Tau fil binding	p53ts 39C tox	FLuc inh
CC(C)c1ccc(C(=O)Nc2ccc(N3CCOCC3)cc2)cc1	11%	-12%	72%	6%	-9%
COc1cccc(CNc2nc3c(-c4ccccc4)nnn3c3ccccc23)c1	1%	-12%[10.9 µM]	/	?	/
Cc1ccc(-n2sc3ccccc3c2=O)cc1S(=O)(=O)N1CCCCC1	-23%	-78%	-11%	-2%	16µM*
O=C(Nc1ccc(N2CCN(C(=O)c3ccco3)CC2)c(Cl)c1)c1cc2ccccc2o1	13µM*	-36%	407%	?	-3%
CSc1ccc(NC(=O)Nc2cc(C)ccn2)cc1	-28%[9.22 µM]	-15%[10.9 µM]	-2%[11.4 µM]	?	2.5µM*
Nc1c(N2CCCC2)cc(Cl)c2nonc12	?	-11%	20µM*	6%	-2%
Cc1nc2cc3nc(C)sc3cc2s1	?	-31%	14%	?	16µM*
CCOC(=O)c1c(C)[nH]c(C(=O)COC(=O)c2ccncc2)c1C	8%	-14%	-18%	-5%	-2%
Cc1cc(=O)n2[nH]c(NCc3ccc(F)cc3)nc2n1	-4%	-4%[10.9 µM]	/	-3%	/
Nc1nc(Nc2ccccc2)nc2ccccc12	4µM*	-87%	56%	2.5µM*	6.3µM*
O=C(NCCc1ccccc1)c1ccc2c(c1)nc1n2CCOC1	13µM*	-25%[10.9 µM]	/	10µM*	/
COc1ccc(/C=C/c2nc(C#N)c(NC3CCCCC3)o2)cc1OC	1%	-9%[10.9 µM]	/	-28%	/
O=C(O)c1cc2c(cc1S(=O)(=O)O)[C@H]1[C@@H](C3[C@H]2[C@@]2(Cl)C(Cl)=C(Cl)C3(Cl)C2(Cl)Cl)[C@]2(Cl)C(Cl)=C(Cl)C1(Cl)C2(Cl)Cl (some centres not stated)	/	3%[10.9 µM]	/	/	/
Cc1cc(OCCCCCNCCO)cc(C)c1Cl	15%	-30%	2.5µM*	?	1%
O=C(c1cc2nc(-c3ccco3)cc(C(F)(F)F)n2n1)N1CCN(c2ccc(F)cc2)CC1	4%	-17%	13µM*	20%	1%
N#Cc1c(/N=C/c2ccc(Br)s2)sc2c1CCC2	-1%	/	/	12%	/
COc1ccccc1CNc1nc(-c2ccc(N(C)C)cc2)nc2ccccc12	?	-35%	i	20µM*	0%[2.29 µM]
O=C(Nc1ccc(N2CCOCC2)c(Cl)c1)c1ccco1	13µM*	-35%	9%	16µM*	13µM*
Cc1c(-c2ccc(O)cc2)nn(-c2ccc(O)cc2)c1-c1ccc(OCCN2CCCCC2)cc1	?	-22%	?	32µM*	-1%
O=S1(=O)N=C(Nc2ccc(N3CCOCC3)cc2)c2ccccc21	-13%	-8%	-13%	-12%	13µM*
C=CCn1c(=O)n(CC=C)c(=O)n(CC=C)c1=O	-1%[1.84 µM]	7%	10%	1%	/
O=C(NCc1ccc2c(c1)CCN2C(=O)c1ccncc1)c1cccc(Cl)c1	0%	-17%[10.9 µM]	/	-14%	/
Nc1nc(Nc2cccc(C(F)(F)F)c2)sc1C(=O)c1ccccc1	-6%	-6%[10.9 µM]	/	6%	/
